Source: PubChem BioAssay (NCATS)
Unmarked numbers belong to inactive results. The rule behind the calls is not given here.

test system: HIV-1 nucleocapsid protein NCp7 (binding to TG oligonucleotide); assay: HIV Nucleocapsid (AID 346); details: HIV-1 NC / fluorescein-TGTGTGTG probe, fluorescence polarization;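 note: potency is for inhibitors that block NC binding and lower polarization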
Method in brief: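 HIV-1 NC (100 nM) binding to fluorescein-labelled ssDNA TG4xF (10 nM) in Hepes pH 7.5, 250mM NaCl, 1uM ZnCl2, TCEP and 2-mercaptoethanol; compounds pin-transferred, 1 hr room temperature, fluorescence polarization read on CCD imager.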
Potency is the fitted concentration of half-maximal effect.

SMILES	Potency
COc1ccc(C(=O)N2CCC3(CCCN(Cc4nccs4)C3)CC2)cc1	> 20 µM
COc1ccccc1CN1CCCC2(CCN(S(=O)(=O)c3ccccc3)CC2)C1	> 20 µM
O=C(Nc1cccc(F)c1)N1CCCC2(CCN(S(=O)(=O)c3ccccc3)CC2)C1	> 20 µM
Cc1cccc(CNc2ncnc3ccc(-c4c(C)noc4C)cc23)c1	> 20 µM
c1cncc(CNc2ccnc(-c3cccnc3)n2)c1	> 20 µM
COC(=O)N1CCC2(CC1)CN(C(=O)Nc1ccccc1)C2	> 20 µM
COc1cccc(-c2ccc3ncnc(NCc4cccs4)c3c2)c1	> 20 µM
c1ccc(CNc2ccnc(-c3cccnc3)n2)cc1	> 20 µM
CC(=O)N1CCC2(CC1)CN(c1ccccn1)C2	> 20 µM
O=S(=O)(c1ccccc1)N1CCC[C@@]2(CCN(Cc3ccccc3)C2)C1	> 20 µM
COc1ccc(Oc2ncc3nc(-c4ccc(Cl)cc4)c(=O)n(CCC#N)c3n2)cc1	> 20 µM
COc1ccccc1CNc1ncncc1-c1ccc(N(C)C)cc1	> 20 µM
CN(C)c1nc(-c2cccnc2)nc2ccccc12	> 20 µM
COC(=O)N1CCC[C@@]2(CCN(c3ccncc3)C2)C1	> 20 µM
CN(C)Cc1ccccc1-c1cncnc1Nc1ccncc1	> 20 µM
c1cncc(-c2cc(-n3ccnc3)ncn2)c1	> 20 µM
COc1cccc(-c2nccc(NCc3cccnc3)n2)c1	> 20 µM
CN(Cc1ccco1)c1ccnc(-c2cccnc2)n1	> 20 µM
Cn1cccc1C(=O)N1CCC2(CCCN(Cc3nccs3)C2)CC1	> 20 µM
COCCNc1nc(-c2cccc(OC)c2)nc2ccccc12	> 20 µM
COc1ccccc1CN1CCC2(CC1)CCN(C(=O)c1cc(C(F)(F)F)cc(C(F)(F)F)c1)CC2	> 20 µM
O=c1c(-c2ccc(F)cc2)nc2cnc(Oc3ccccc3)nc2n1C1CC1	> 20 µM
Cc1cnc(CNc2cc(-c3ccc(C(=O)N(C)C)cc3)ncn2)cn1	> 20 µM
CS(=O)(=O)N1CCC2(CC1)CN(c1ncccn1)C2	> 20 µM
O=C(c1csnn1)N1CCC2(CC1)CN(c1ccccc1)C2	> 20 µM
